# Screens: PubChem, National Center for Advancing Translational Sciences (NCATS)
# PI5P4K alpha inh = qHTS for Inhibitors of phosphatidylinositol 5-phosphate 4-kinase (PI5P4K). Phosphatidylinositol 5-phosphate 4-kinase type-2 alpha (Homo sapiens), P48426. PI5P4Kalpha enzyme, ADP-Glo luminescence, 60 min; stronger effect = lower value. max response, %. 1.2% of 330,000 active. AID 652105, 2013; active means max response of -50% or lower; inconclusive means between -30% and -50%; inactive means -30% or higher; further: value at the top dose of about 77 µM
#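 Compounds were pin-transferred onto PI5P4Kalpha and substrate in HEPES pH 7.4 buffer with EGTA, CHAPS and 5% DMSO. ATP (5 microM final) started the reaction, which ran 60 minutes at room temperature before ADP-Glo detection.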
# BAZ2B block = qHTS Assay for Inhibitors of BAZ2B; Bromodomain adjacent to zinc finger domain protein 2B (Homo sapiens), Q9UIF8; AlphaScreen BAZ2B-H3K14Ac peptide displacement; Potency, µM (highest dose often 114 µM), usual class: inhibitors; 4.4% of 360,000 active; further: nearly all actives have a fitted effect of over 60% in size
#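 AlphaScreen displacement: compounds (up to 110uM) incubated 30 min at room temperature with a preformed 50 nM BAZ2B/50 nM biotinylated H3K14Ac peptide complex in PBS pH 7.4 with Tween-20. Donor and acceptor beads at 10 ug/mL final added, 20 min light-protected before reading.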
# JMJD2A Tudor = qHTS Assay for Inhibitors of JMJD2A-Tudor Domain; Lysine-specific demethylase 4A (Homo sapiens), O75164; AlphaScreen JMJD2A-Tudor / H3K4me3 peptide binding; Potency, µM (top dose mostly 114 µM), actives largely listed as inhibitors; 4.4% of 390,000 active; AID 504339, 2011; further: nearly all actives have a fitted effect of over 50% in size
# L3MBTL1 block = qHTS Assay for the Inhibitors of L3MBTL1 | Potency, µM (titrated, usually from 57.1 µM), hits mostly inhibitors | Lethal(3)malignant brain tumor-like protein 1 (Homo sapiens), Q9Y468 | 0.66% of 230,000 active | AlphaScreen L3MBTL1–H3K9me1 peptide binding | AID 485360, 2010; further: nearly all actives have a fitted effect of over 60% in size
#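 Displacement of a biotinylated histone H3(1-15) peptide monomethylated at Lys9 (75 nM) from L3MBTL1 (50 nM) was measured by AlphaScreen after a 30 min room-temperature compound incubation; cefsulodin titration served as intraplate control.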
# HP1b chromo inh = HTS for Inhibitors of HP1-beta Chromodomain Interactions with Methylated Histone Tails; AlphaScreen HP1-beta / biotin-H3K9me3 peptide binding; Potency, µM (highest dose often 114 µM), most hits filed as inhibitors; AID 540317, 2011; 0.56% of 390,000 active; further: nearly all actives have a fitted effect of over 70% in size
# Target sequence (P83916 whole entry, looked up): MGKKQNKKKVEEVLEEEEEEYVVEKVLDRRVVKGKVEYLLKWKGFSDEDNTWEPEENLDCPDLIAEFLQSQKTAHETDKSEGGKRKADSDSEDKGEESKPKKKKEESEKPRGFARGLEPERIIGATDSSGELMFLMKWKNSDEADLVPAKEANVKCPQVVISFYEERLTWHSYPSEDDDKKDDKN
#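 Compound inhibition of the preformed complex between 50 nM HP1-beta and 50 nM biotinylated H3K9me3 peptide was read by AlphaScreen. Buffer was PBS pH 7.4 with 0.01% Tween-20. Incubations ran 30 min at room temperature, with 10 ug/mL donor/acceptor beads.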
# KDM4E inh = qHTS Assay for Inhibitors of Human Jumonji Domain Containing 2E (JMJD2E) | Lysine-specific demethylase 4E (Homo sapiens), B2RXH2 | JMJD2E catalytic domain, FDH-coupled NADH fluorescence (FDH is formaldehyde dehydrogenase) | Potency, µM (top dose mostly 57.1 µM), most hits filed as inhibitors | 1.6% of 230,000 active | AID 2147, 2009; active means well fitted inhibition curve with a large enough effect, not every such curve was filed as active; inconclusive means small, poorly fitted or top-dose-only effect, or another doubt; inactive means no such curve, though single readings can be large or run the other way; further: nearly all actives have a fitted effect of over 50% in size
# Target sequence (B2RXH2 1-337 limits assumed): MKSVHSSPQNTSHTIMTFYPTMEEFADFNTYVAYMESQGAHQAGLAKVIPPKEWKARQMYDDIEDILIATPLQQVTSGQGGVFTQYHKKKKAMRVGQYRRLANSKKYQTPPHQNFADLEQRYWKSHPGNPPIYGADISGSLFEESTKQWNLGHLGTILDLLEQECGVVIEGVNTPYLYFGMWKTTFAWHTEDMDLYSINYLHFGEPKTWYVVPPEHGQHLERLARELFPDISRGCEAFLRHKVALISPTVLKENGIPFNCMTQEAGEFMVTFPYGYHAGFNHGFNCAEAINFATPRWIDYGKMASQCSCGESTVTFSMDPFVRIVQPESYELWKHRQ
# A number is an active result; - = inactive; ? = inconclusive; . = no result given; [ ] = dose if it differs, or a comment. Hits are enriched below; roughly 5.7% of the tested compounds scored in any of these assays. Unless noted, the call rests on the fitted dose curve; in most records, active means well fitted inhibition curve with a large enough effect; inconclusive means small, poorly fitted or top-dose-only effect; inactive means no such curve, though single readings can be large or run the other way.
SMILES,PI5P4K alpha inh,BAZ2B block,JMJD2A Tudor,L3MBTL1 block,HP1b chromo inh,KDM4E inh
[O-][n+]1c2c(nn1-c1ccccc1)/C(=N/O)CCC2,-,-,-,-,-,-
COC(=O)C1=C(C)N(c2cccc(OC)c2)C(=O)/C1=C\c1ccco1,-,18µM,45µM,?,40µM,-
O=C(NC1CCN(C(=O)Nc2ccc(F)cc2)CC1)c1ccccc1F,-,-,-,.,-,.
O=C(NC1CCCCCC1)C1c2ccccc2C(=O)N1Cc1ccccc1Cl (configuration not stated),.,-,-,.,-,.
COc1ccc(-c2csc3ncnc(N4CCN(c5ccc(OC)cc5)CC4)c23)cc1,-,10µM,32µM,.,?,.
CCN(CC)Cc1oc(-c2ccccc2)cc1C(=O)O,-,-,56µM,-,-,-
NNc1nc2c(Cl)ccc(Cl)c2s1,?,50µM,45µM,-,-,?
Cc1ccc(NC(=O)CN2C(=O)N/C(=C/c3ccc(C)s3)C2=O)cc1,-,-,-,-,-,-
COc1ccc(-n2c(CNC(=O)c3cc(OC)c(OC)c(OC)c3)n[nH]c2=S)cc1,.,?,7.1µM,-,-,-
Cc1ccc(OCC(=O)N/N=C/c2ccc([N+](=O)[O-])o2)cc1,.,-,-,-,-,-
CCC1CCCCN1C(=O)c1sc(-n2nc(C)c(Cc3ccccc3)c2C)nc1C (configuration not stated),.,-,-,.,-,.
CCOC(=O)[C@]12CCCC=C1N(Cc1ccccc1)C(=O)[C@H](CC(=O)NCCCCc1ccccc1)C2,-,.,.,.,.,.
COC(=O)c1ccc(/C=C2\SC(=S)N(CCCC(=O)NCCCN3CCOCC3)C2=O)cc1,-,?,-,.,71µM,.
CCOC(=O)CSc1c(-c2ccc(Cl)cc2)[nH]c2ccccc12,?,-,22µM,-,-,-
COc1ccccc1NS(=O)(=O)c1ccc(N/N=C/c2c(C)nn(-c3ccccc3)c2N2CCCC2)c([N+](=O)[O-])c1,-,4.5µM,?,?,?,-
Cc1cc(C(=O)OCC(=O)N2CCOCC2)c(C)n1-c1ccccc1,-,.,-,-,-,.
Clc1ccc(/C=N/Nc2ncnc3nc[nH]c23)cc1,-,-,-,.,-,-
CCOC(=O)C1CCCN(C(=O)c2cc(-c3ccncc3)nc3ccccc23)C1 (configuration not stated),-,-,-,-,-,.
CC1(C)c2ssc(=S)c2-c2ccccc2N1C(=O)CSC1=NCCS1,.,25µM,8.9µM,14µM,?,-
COc1cc(C)cc2oc(=O)c(CC(=O)NCc3cccc(Cl)c3)c(C)c12,.,-,-,.,-,.
CSCCC(NS(=O)(=O)c1ccc2c(c1)oc(=O)n2C)C(=O)N1CCN(c2cccc(Cl)c2)CC1 (configuration not stated),.,-,-,.,-,.
Cc1cccc(C)c1OC(=O)CSc1nnc(CNC(=O)c2ccccc2)o1,.,-,-,.,-,.
Cc1cc(Nc2cccc(C)c2C)n2cnnc2n1,.,-,-,.,-,.
CCOc1ccc(OCC)c(NC(=O)CC(C)n2nc(C)cc2C)c1 (configuration not stated),.,-,-,.,-,.
O=C(N/N=C/c1ccc(O)c(O)c1)c1cccc(S(=O)(=O)N2CCCC2)c1,-,-,7.94µM,-,-,.
